About 83,000 compounds went through this panel and 20% of them were active in at least one assay; those are over-represented in the sample as a whole.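 Cells were grown in 96-well plates and exposed to the test compound at a single concentration for 48 hours; results are reported as percent growth, with values below 10 considered active.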 Active and inactive are the calls of the source.
Key:
Test in all cases: NCI-60 one-dose screen, 48 h (100 = growth as untreated, 0 = no growth, -100 = all killed)
[1] = system: SR leukemia; settings: 10 µM unless noted
[2] = system: OVCAR-8 ovarian; settings: 10 µM unless noted
[3] = system: OVCAR-5 ovarian; settings: 10 µM unless noted
[4] = system: OVCAR-4 ovarian; settings: 10 µM unless noted
[5] = system: IGROV1 ovarian; settings: 10 µM unless noted
[6] = system: OVCAR-3 ovarian; settings: 10 µM unless noted
[7] = system: HS 578T breast; settings: 10 µM unless noted
[8] = system: NCI/ADR-RES ovarian; settings: 10 µM unless noted
[9] = system: BT-549 breast; settings: 10 µM unless noted
[10] = system: MDA-MB-435 melanoma; settings: 10 µM unless noted
[11] = system: SW-620 colon; settings: 10 µM unless noted
[12] = system: MCF7 breast; settings: 10 µM unless noted
[13] = system: HCT-116 colon; settings: 10 µM unless noted
[14] = system: HCC-2998 colon; settings: 10 µM unless noted
[15] = system: KM12 colon; settings: 10 µM unless noted
[16] = system: SK-OV-3 ovarian; settings: 10 µM
[17] = system: T-47D breast; settings: 10 µM
[18] = system: RPMI-8226 leukemia; settings: 10 µM

Measured: growth

c1ccc(-c2n(Cc3ccc4ccccc4n3)c3ccccc3[n+]2Cc2ccc3ccccc3n2)cc1
inactive: [3] 12.8% | [8] 73.4%
active: [1] -19.1% | [2] 7.66% | [4] 7.64% | [5] -34.3% | [6] 0.883% | [7] 2.04% | [9] -0.501% | [10] -12.7% | [11] 2.87% | [12] 1.36% | [13] 5.91% | [14] -3.47% | [15] -61.2%

Fc1c[c-]c(-c2ccccn2)c(F)c1.Fc1c[c-]c(-c2ccccn2)c(F)c1.[Cl][Pt+].[Cl][Pt+].c1ccc([PH+](C[PH+](c2ccccc2)c2ccccc2)c2ccccc2)cc1
active: [4] 6.98% | [6] 7.81% | [10] 5.73% | [12] 8.56% | [13] 8.2%
inactive: [1] 19.7% | [2] 15.1% | [3] 49.2% | [5] 21.2% | [7] 26.1% | [8] 97.9% | [9] 15.8% | [11] 15.5% | [14] 22.4% | [15] 12.3%

CCOC(=O)n1cc(C2=C(c3cn(C)c4ccccc34)COC2=O)c2ccccc21
inactive: [1] 14% | [2] 16.5% | [3] 29.9% | [4] 28.8% | [5] 14.7% | [9] 26.8% | [11] 20.9% | [12] 10.2% | [13] 10.6% | [14] 16.5%
active: [6] -29.8% | [7] 9.62% | [8] 2.15% | [10] -22.2% | [15] 2.55%

COc1cc(-c2nc(SC(C)C)nc(Nc3ccccc3C)c2C#N)cc(OC)c1OC
inactive: [1] 110% | [2] 103% | [3] 99.1% | [4] 110% | [5] 104% | [6] 121% | [7] 104% | [8] 109% | [9] 109% | [10] 106% | [11] 104% | [12] 101% | [13] 114% | [14] 106% | [15] 104%

Cc1ccccc1-n1nnc(C(=O)Nc2nc(-c3ccccc3)c(-c3ccccc3)s2)c1C
inactive: [1] 69.5% [50 µM] | [2] 67.9% [50 µM] | [3] 96.5% [50 µM] | [4] 58.1% [50 µM] | [5] 89.9% [50 µM] | [6] 79.8% [50 µM] | [7] 46.7% [50 µM] | [8] 84.3% [50 µM] | [9] 89.7% [50 µM] | [10] 82.7% [50 µM] | [11] 87.3% [50 µM] | [12] 72.2% [50 µM] | [13] 62.6% [50 µM] | [14] 99.1% [50 µM] | [15] 81.4% [50 µM]

COC(=O)[C@H]1CCCN1C(=O)[C@H]1CCCN1C(=O)[C@@H](Cc1c[nH]c2ccccc12)NC(=S)Nc1cc(C(F)(F)F)cc(C(F)(F)F)c1
inactive: [1] 14.4% | [2] 66.8% | [3] 76.4% | [4] 44.6% | [16] 77.2% | [5] 22.7% | [6] 48.3% | [7] 12.3% | [8] 89.9% | [17] 50.2% | [9] 91.9% | [10] 31.6% | [11] 64.2% | [12] 26.1% | [13] 39.5% | [14] 31.8% | [15] 37.2%

CC1CCCCN1S(=O)(=O)c1ccc(CN=C=S)cc1 (centres undefined)
inactive: [2] 78.7% | [3] 93% | [4] 100% | [5] 60.9% | [7] 59.4% | [8] 102% | [9] 76% | [10] 47.2% | [12] 10.2% | [14] 103% | [15] 22.2%
active: [1] 5.92% | [6] -55.6% | [11] -15.4% | [13] 9.92%

COC(=O)[C@@H]1CCCN1C(=O)[C@@H]1CCCN1C(=O)[C@@H](Cc1c[nH]c2ccccc12)NC(=S)Nc1cc(C(F)(F)F)cc(C(F)(F)F)c1
active: [1] -17.5% | [10] 5.44%
inactive: [2] 67.6% | [3] 91% | [4] 42% | [16] 90.9% | [5] 36% | [6] 44.1% | [7] 59.2% | [8] 99.8% | [17] 32.8% | [9] 82.4% | [11] 50.3% | [12] 25.9% | [13] 34% | [14] 35.4% | [15] 66.2%

COc1ccc(S(=O)(=O)c2ccc(C(N)=O)cc2)cc1NC(=O)c1[nH]c(C)c2c1CCCCC2=O
inactive: [1] 50% | [18] 46.9% | [2] 74.5% | [4] 51.1% | [5] 64.9% | [6] 48% | [8] 105% | [17] 34.4% | [9] 58.6% | [10] 28.6% | [12] 23.1% | [13] 60% | [14] 66%
active: [7] -2.07%

COc1cc(-c2nc(SC(C)C)nc(Nc3cccc(C)c3)c2C#N)cc(OC)c1OC
inactive: [1] 95% | [2] 93.5% | [3] 107% | [4] 107% | [5] 103% | [6] 115% | [7] 104% | [8] 105% | [9] 107% | [10] 107% | [11] 109% | [12] 98.1% | [13] 115% | [14] 116% | [15] 110%

COc1cc(Cn2cc(F)c(=O)[nH]c2=O)cc(OC)c1
inactive: [1] 103% [50 µM] | [2] 101% [50 µM] | [3] 101% [50 µM] | [4] 108% [50 µM] | [5] 106% [50 µM] | [6] 126% [50 µM] | [7] 96.7% [50 µM] | [8] 112% [50 µM] | [9] 95.4% [50 µM] | [10] 109% [50 µM] | [11] 102% [50 µM] | [12] 104% [50 µM] | [13] 111% [50 µM] | [14] 114% [50 µM] | [15] 108% [50 µM]

c1ccc2cc(-c3n(Cc4ccc5ccccc5n4)c4ccccc4[n+]3Cc3ccc4ccccc4n3)ccc2c1
active: [1] -24.5% | [2] -0.932% | [3] 8.83% | [4] 4.26% | [5] -51% | [6] -18.9% | [7] -9.29% | [9] -5.25% | [10] -35.6% | [11] -9.76% | [12] -10.4% | [13] 2.75% | [14] -52.7% | [15] -80.8%
inactive: [8] 58.6%

CCCOC(=O)c1ccc2c(c1)[N+](=O)C(C(=O)c1ccccc1)=C(C(F)(F)F)[N+]2=O
active: [1] -41.4% | [2] -86% | [3] -87.7% | [4] -73.1% | [16] -99.9% | [5] -74.4% | [6] -95.3% | [7] -52% | [8] -43.1% | [17] -83.2% | [9] -83.9% | [10] -89.5% | [11] -82.5% | [12] -69.7% | [13] -73% | [14] -87.6% | [15] -81.6%

Cc1ccc(-c2nnc(COc3ccc(-c4nnc(N)s4)cc3)o2)cc1
inactive: [2] 100% | [3] 113% | [4] 58% | [16] 80.7% | [5] 108% | [6] 98.1% | [7] 85% | [8] 95% | [17] 101% | [9] 92.9% | [10] 72.4% | [11] 94.8% | [12] 68.3% | [13] 63.4% | [14] 107% | [15] 92.6%
active: [1] 5.12%

FC(F)(F)c1ccc2c(c1)n1cnnc1c1nncn21
inactive: [1] 84.1% | [18] 95.2% | [3] 110% | [4] 111% | [16] 109% | [5] 119% | [6] 117% | [8] 113% | [17] 102% | [9] 103% | [10] 112% | [11] 108% | [12] 98.2% | [13] 105% | [14] 108% | [15] 110%

O=c1oc2ccccc2cc1-c1csc(N=Nc2c(O)[nH]c3ccc(Br)cc23)n1
inactive: [1] 114% | [18] 109% | [2] 102% | [5] 99.8% | [6] 108% | [7] 93.3% | [8] 103% | [17] 107% | [9] 102% | [10] 98.8% | [11] 103% | [12] 94% | [13] 98.1% | [14] 102% | [15] 103%

CN(C)c1ccc(/C=C(\C#N)c2cc3ccccc3n2C)cc1
inactive: [1] 22% | [2] 34.8% | [3] 38.5% | [4] 40.3% | [5] 26.7% | [7] 20.9% | [9] 37.6% | [11] 21% | [12] 15.1% | [13] 10.6% | [14] 20.1% | [15] 18.5%
active: [6] -4.72% | [8] 7.61% | [10] -26.9%

FCOC(C(F)(F)F)C(F)(F)F
inactive: [1] 86.2% | [2] 107% | [3] 103% | [4] 121% | [16] 98% | [5] 111% | [6] 107% | [7] 107% | [8] 106% | [17] 97.9% | [9] 103% | [10] 103% | [11] 101% | [12] 101% | [13] 103% | [14] 104% | [15] 103%

COc1cccc(Nc2nc(NCCO)c3ccccc3n2)c1
inactive: [1] 47.1% | [18] 13.7% | [2] 81.9% | [16] 102% | [6] 61.5% | [7] 62.4% | [8] 63.9% | [17] 75.2% | [9] 72.9% | [10] 72.3% | [12] 76.8% | [13] 72.1% | [14] 87.5% | [15] 51.2%

Source: PubChem BioAssay (NCI)
